These results are taken from PubChem BioAssay (Tox21).

The nature of assay [1]: qHTS assay to identify small molecule agonists of the RXR signaling pathway - cell viability counter screen (AID 1159529). For activity change, negative = cytotoxicity: series mostly up to about 77 µM. Note: nearly all actives have a fitted effect of over 50% in size. Note: potency is the fitted concentration of half-maximal effect. In short, it runs like this: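 CellTiter-Glo luminescence gave viability in the wells also read for beta-lactamase. Cells (RXR-alpha-UAS-bla HEK 293T, 2% charcoal-stripped FBS medium) had 5 hr plating, then 16 hr compound exposure at 37 C; tetraoctyl ammonium bromide served as positive control.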
Background: Quantitative high-throughput screening tests each substance at several concentrations.

The nature of assay [2]: qHTS assay to identify small molecule antagonists of the retinoid acid receptor (RAR) signaling pathway - cell viability counter screen (AID 1159551). Note: nearly all actives have a fitted effect of over 35% in size. In short, it runs like this: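 Retinol-stimulated (1 uM final) C3RL4 cells, compound 6 h, 37 C; readout CellTiter-Glo luminescence (ATP) after 30 min RT incubation.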
Assay [3] can be described thus: qHTS assay to identify small molecule antagonists of the retinoic acid receptor (RAR) signaling pathway (AID 1159552; note: nearly all actives have a fitted effect of over 50% in size). In short, it runs like this: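 Luminescent RARE reporter read-out in C3RL4 cells: 6 hr co-treatment at 37 C of test compounds with retinol at 1 uM final. Cells plated overnight beforehand; luciferase reagent incubated 30 min at room temperature before reading.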

A short description of assay [4]: qHTS assay to identify small molecule agonists of the retinoic acid receptor (RAR) signaling pathway (AID 1159553). In short, it runs like this: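 Reporter readout comes from luciferase under RARE control in C3RL4 cells; compound exposure lasts 6 hr at 37 C in 5% CO2, and luminescence is recorded following a 30 min room-temperature incubation with reagent.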
The nature of assay [5]: qHTS assay to identify small molecule antagonists of the estrogen related receptor (ERR) signaling pathway from Tox21 library - cell viability counter screen (AID 1224834). Note: nearly all actives have a fitted effect of over 30% in size. Put shortly:
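After 17.5 h of compound exposure at 37 C, ERR cells are incubated with CellTiter-Fluor for 30 min and fluorescence intensity serves as the viability measure.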

The target of assay [6] is Luciferin 4-monooxygenase (Photinus pyralis) (UniProt P08659). In words: qHTS assay to identify small molecule inhibitors of firefly luciferase (AID 1224835). For activity change, negative = inhibition: series mostly up to about 120 µM. Note: nearly all actives have a fitted effect of over 25% in size. Note: potency is the fitted concentration of half-maximal effect. Put shortly:
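Inhibition of purified Photinus luciferase is measured by luminescence. Substrate levels (D-luciferin, ATP) sit at their KM values. Each compound is tested in a concentration series.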

The target of assay [7] is Nuclear receptor subfamily 1 group I member 3 (Homo sapiens) (UniProt Q14994). Briefly: qHTS assay to identify small molecule antagonists of the constitutive androstane receptor (CAR) signaling pathway (AID 1224838).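 Note: HepG2 cells stably expressing hCAR with CYP2B6 luciferase reporter stimulated by CITCO; nearly all actives have a fitted effect of over 40% in size.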 Put shortly: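 Cell line: HepG2 double-stable for hCAR and CYP2B6-2.2kb reporter. Agonist: CITCO, 50 nM final. Compounds: 15 concentrations, 24 h, 37 C. Detection: ONE-Glo luminescence.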

Assay [8] has the same target. In words: qHTS assay to identify small molecule agonists of the constitutive androstane receptor (CAR) signaling pathway (AID 1224839).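 For activation: HepG2 cells stably carrying human CAR and a CYP2B6 luciferase reporter; series mostly up to about 92 µM.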 Note: nearly all actives have a fitted effect of over 15% in size. Note: potency is the fitted concentration of half-maximal effect. Put shortly: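 Luminescent ONE-Glo read-out after 24 hr, 37 C exposure of double-stable HepG2-CYP2B6-hCAR reporter cells to a 15-point compound series, in the presence of 0.75 uM PK11195 (final).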
Assay [9] can be described thus: qHTS assay to identify small molecule antagonists of the estrogen related receptor signaling pathway with the pleiotropic PPARgamma coactivator (PGC) from Tox21 10K library - cell viability counter screen (AID 1224840; active = well fitted cell-killing curve with a large enough effect in the repeat runs, not every such curve was filed as active; note: nearly all actives have a fitted effect of over 40% in size). Put shortly: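 Following seeding of 2,000 PGC/ERR cells/well and 6 hours' incubation, test compounds were delivered in DMSO. The plates then sat 17.5 hours at 37 C before a fluorogenic live-cell protease reagent (CellTiter-Fluor) was read after 30 min.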

Assay [10] deals with Thyrotropin receptor (Homo sapiens) (UniProt P16473). In words: qHTS assay to identify small molecule agonists of the thyroid stimulating hormone receptor (TSHR) signaling pathway (AID 1224843; calls by dose curve; note: nearly all actives have a fitted effect of over 45% in size). Put shortly:
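HEK293 cells stably bearing the thyrotropin receptor were plated at 800 cells/well and challenged with compound (30 min, RT). Accumulated cAMP was quantified via cAMP-d2 competing for cryptate-tagged antibody.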

Assay [11] can be described thus: qHTS assay to identify small molecule agonists of the constitutive androstane receptor (CAR) signaling pathway - cell viability counter screen (AID 1224836). Note: series mostly up to about 92 µM; nearly all actives have a fitted effect of over 45% in size. In short, it runs like this: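 Cell viability multiplexed with the CAR agonist screen: CellTiter-Fluor fluorescence after 23 hr at 37 C. HepG2-CYP2B6-hCAR cells got compounds at 15 concentrations with PK11195 at 0.75 uM final.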

A short description of assay [12]: qHTS assay to identify small molecule antagonists of the constitutive androstane receptor (CAR) signaling pathway - cell viability counter screen (AID 1224837). Note: series mostly up to about 92 µM; nearly all actives have a fitted effect of over 45% in size. Put shortly:
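Counter screen run in HepG2-CYP2B6-hCAR cells: 4 hr settle, compound titration (15 concentrations) with 50 nM CITCO, 23 hr at 37 C/5% CO2, CellTiter-Fluor fluorescence.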

Assay [13] is described as follows: qHTS assay to identify small molecule antagonists of the estrogen related receptor signaling pathway with the pleiotropic PPARgamma coactivator (PGC) from Tox21 10K library (AID 1224841; call rule not given here; note: series mostly up to about 92 µM; actives are mostly falling curves and most rising ones were filed inactive; nearly all actives have a fitted effect of over 50% in size). Put shortly:
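qHTS antagonist format: PGC/ERR cells, 2k/well, compound in DMSO by pin transfer after 6 h attachment, 18 h treatment at 37 C, One-Glo luminescence read at 30 min.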

A short description of assay [14]: qHTS assay to identify small molecule agonists of the estrogen related receptor signaling pathway with the pleiotropic PPARgamma coactivator (PGC) from Tox21 10K library (AID 1224842). Note: nearly all actives have a fitted effect of over 15% in size. In short, it runs like this: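 Luminescence from One-Glo (30 min, room temperature) measured after PGC/ERR cells had 18 h at 37 C with pinned compound (23 nL in DMSO). Cells had been seeded at 2,000 per well and pre-incubated 6 h.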

SMILES strings stand for the structures. Inconclusive results are not listed. A number with no mark means an inactive call. The source made the active and inactive calls. Unless noted, calls come from the whole dose curve; as a rule, active = well fitted curve in the direction sought with a large enough effect in the repeat runs; inconclusive = weak or mixed curves; inactive = no such curve, though single readings can be large; an effect the other way counts as inactive or inconclusive.
% is set by controls: 0 for no effect and ±100 for the full control effect.

Nuclear receptor subfamily 1 group I member 3 (Homo sapiens), sequence (Q14994 whole entry, looked up): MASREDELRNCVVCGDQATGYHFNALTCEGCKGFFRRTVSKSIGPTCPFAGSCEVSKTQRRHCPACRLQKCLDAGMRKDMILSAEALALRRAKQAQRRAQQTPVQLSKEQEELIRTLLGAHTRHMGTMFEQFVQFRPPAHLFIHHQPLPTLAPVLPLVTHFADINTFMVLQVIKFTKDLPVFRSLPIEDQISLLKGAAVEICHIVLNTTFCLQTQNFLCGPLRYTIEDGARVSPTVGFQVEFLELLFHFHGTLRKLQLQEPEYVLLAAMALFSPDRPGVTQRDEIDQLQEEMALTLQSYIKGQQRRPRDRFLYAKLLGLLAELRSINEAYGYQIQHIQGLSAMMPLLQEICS
Thyrotropin receptor (Homo sapiens), sequence (P16473 whole entry, looked up): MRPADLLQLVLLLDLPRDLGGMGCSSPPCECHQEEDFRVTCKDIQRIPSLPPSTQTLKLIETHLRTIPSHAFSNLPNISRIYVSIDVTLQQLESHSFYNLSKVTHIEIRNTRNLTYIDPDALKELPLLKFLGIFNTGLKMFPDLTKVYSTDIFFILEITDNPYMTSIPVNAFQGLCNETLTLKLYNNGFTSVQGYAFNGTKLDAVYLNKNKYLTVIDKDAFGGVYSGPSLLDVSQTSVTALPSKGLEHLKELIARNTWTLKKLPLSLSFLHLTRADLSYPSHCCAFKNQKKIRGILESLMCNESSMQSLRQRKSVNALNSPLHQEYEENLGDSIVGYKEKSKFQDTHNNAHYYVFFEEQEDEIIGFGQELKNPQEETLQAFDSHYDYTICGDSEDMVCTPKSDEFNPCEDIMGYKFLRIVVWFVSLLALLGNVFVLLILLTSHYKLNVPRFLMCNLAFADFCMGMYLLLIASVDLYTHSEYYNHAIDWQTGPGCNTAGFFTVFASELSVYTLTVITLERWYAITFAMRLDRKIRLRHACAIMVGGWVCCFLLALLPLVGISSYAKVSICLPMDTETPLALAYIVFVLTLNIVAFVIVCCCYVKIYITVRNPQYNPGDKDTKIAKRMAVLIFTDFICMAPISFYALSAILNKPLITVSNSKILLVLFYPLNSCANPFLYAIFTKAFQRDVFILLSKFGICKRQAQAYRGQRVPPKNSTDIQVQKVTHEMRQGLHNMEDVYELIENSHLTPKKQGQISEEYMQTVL
Luciferin 4-monooxygenase (Photinus pyralis), sequence (P08659 whole entry, looked up): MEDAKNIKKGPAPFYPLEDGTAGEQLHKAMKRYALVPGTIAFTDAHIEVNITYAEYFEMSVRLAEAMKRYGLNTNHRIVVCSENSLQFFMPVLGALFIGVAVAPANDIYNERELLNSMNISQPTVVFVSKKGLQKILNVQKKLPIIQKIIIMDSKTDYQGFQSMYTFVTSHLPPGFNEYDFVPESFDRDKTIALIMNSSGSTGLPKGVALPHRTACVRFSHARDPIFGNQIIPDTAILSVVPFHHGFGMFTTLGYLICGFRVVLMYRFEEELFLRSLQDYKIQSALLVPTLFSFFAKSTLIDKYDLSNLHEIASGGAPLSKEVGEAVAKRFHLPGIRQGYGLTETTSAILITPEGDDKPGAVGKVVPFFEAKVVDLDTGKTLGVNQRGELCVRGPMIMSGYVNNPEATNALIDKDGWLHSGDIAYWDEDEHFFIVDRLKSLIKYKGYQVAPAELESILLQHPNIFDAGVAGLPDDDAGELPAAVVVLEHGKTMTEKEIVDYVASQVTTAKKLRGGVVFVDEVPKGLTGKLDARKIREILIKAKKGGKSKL

Turning to `CCCCC(CC)(CO)CO`, the Potency result in [1], in assay [2], in [3], in assay [4], in assay [5] and in [6] was “inactive” in each case. The Potency result in assay [7], in [8], in [9] and in assay [10] was “inactive” throughout.
For `CC(C)c1cccc(C(C)C)c1NC(=O)NS(=O)(=O)c1cc(C(C)(C)O)co1`, the Potency result in [1], in [2], in assay [3], in assay [4], in assay [5] and in assay [6] was “inactive” in each case. Further, the Potency entry in assay [11], in assay [12], in assay [9] and in assay [10] was “inactive” each time.
Consider `CC(C)(Oc1ccc(Cl)cc1)C(=O)OCCCOC(=O)C(C)(C)Oc1ccc(Cl)cc1`, for which the Potency result in assay [1], in assay [2], in assay [3], in assay [4], in assay [5] and in [6] was “inactive” each time. The Potency entry in [11], in [12] and in [9] was “inactive” throughout.
Turning to `CC(O)C1CCCCC1` (stereo unspecified), the Potency result in assay [1], in assay [2], in assay [3], in assay [4], in [5] and in assay [6] was “inactive” throughout. Also, the Potency entry in [11], in assay [12], in [8], in [9], in [13] and in assay [14] was “inactive” throughout. Besides, the Potency entry in [10] was “inactive”.
Take `CCCCCOC(=O)COc1cc(N2C(=O)C3=C(CCCC3)C2=O)c(F)cc1Cl`: the Potency result in assay [1], in [2], in [3], in assay [4], in assay [5] and in assay [6] was “inactive” throughout. The Potency entry in [11], in [12], in assay [9] and in [10] was “inactive” in each case.
With `Cc1ncsc1CCO`, the Potency entry in [1], in assay [2], in assay [3], in [4], in assay [5] and in assay [11] was “inactive” each time. Further, the Potency result in assay [12], in assay [7], in assay [9] and in assay [10] was “inactive” throughout.
With `Cn1c(=O)c2c(ncn2CC(O)CO)n(C)c1=O` (stereo unspecified), the Potency result in assay [1], in assay [2], in assay [3], in assay [4], in assay [5] and in assay [6] was “inactive” throughout. The Potency entry in assay [12], in [7], in assay [8], in assay [9], in assay [13] and in assay [14] was “inactive” each time. The Potency entry in [10] is “inactive”.
As to `CCCCCC(CO)CCC` (stereo unspecified), the Potency result in assay [1], in assay [2], in assay [3], in assay [4], in assay [5] and in [6] was “inactive” in each case. The Potency result in [9], in [13] and in [14] was “inactive” throughout.
Regarding `CN1CCN(C2=Nc3ccccc3Sc3ccc(Cl)cc32)CC1`, the Potency entry in assay [1], in [2], in assay [3], in assay [4], in assay [5] and in assay [11] was “inactive” each time. Further, the Potency entry in [12], in assay [7], in assay [8], in assay [9], in assay [13] and in [14] was “inactive” in each case.
Regarding `O=S1(=O)c2cccc3cccc(c23)N1CCCN1CCN(c2ccc(F)cc2)CC1`, the Potency entry in assay [1], in assay [2], in [3], in assay [4], in assay [5] and in assay [11] was “inactive” in each case. The Potency result in assay [12], in assay [7], in assay [9], in assay [13], in assay [14] and in assay [10] was “inactive” throughout. Besides, the Potency in [8] is 26.6 µM (active).
Consider `CCCCCCCCCC(=O)OCC`, for which the Potency entry in assay [1], in assay [2], in assay [3], in assay [4], in assay [5] and in assay [6] was “inactive” each time. In addition, the Potency entry in assay [11], in assay [12], in assay [8], in [9] and in [10] was “inactive” in each case.
In the case of `CC(C)c1ccc2c(C(C)C)cc(C(C)C)c(S(=O)(=O)O)c2c1`, the Potency entry in assay [1], in [2], in [3], in [4], in assay [5] and in [6] was “inactive” throughout. The Potency entry in assay [11], in assay [12], in assay [9] and in [10] was “inactive” throughout.
In the case of `Oc1ccc2c(c1)OCO2`, the Potency result in assay [1], in [2], in assay [3], in [4], in assay [5] and in assay [6] was “inactive” each time. The Potency entry in assay [11], in assay [7], in assay [8] and in [9] was “inactive” throughout.
As to `Nc1ccc(C(=O)N2CC3CC(CN(Cc4ccccc4)C3)C2)cc1`, the Potency entry in assay [1], in assay [2], in [3], in assay [4], in assay [5] and in [6] was “inactive” in each case. Besides, the Potency result in [11], in assay [12], in assay [8], in assay [9], in assay [14] and in assay [10] was “inactive” each time.
Consider `O=C(O)COC(=O)Cc1ccccc1Nc1c(Cl)cccc1Cl`, for which the Potency result in assay [1], in assay [2], in [3], in [4], in [5] and in assay [6] was “inactive” throughout. Also, the Potency result in assay [11], in assay [9], in assay [13], in [14] and in assay [10] was “inactive” throughout.
For the compound `CC1=CC(=O)/C(=C(/C)O)C(=O)O1`, the Potency result in assay [1], in assay [2], in assay [3], in assay [4], in assay [5] and in assay [6] was “inactive” each time. For the same compound, the Potency result in [12], in assay [7] and in assay [9] was “inactive” each time.
Turning to `ClC(Cl)(Cl)c1ccc(C(Cl)(Cl)Cl)cc1`, the Potency entry in assay [1], in assay [2], in assay [3], in [4], in assay [5] and in [6] was “inactive” each time. Moreover, the Potency entry in assay [11], in [7], in [9] and in [10] was “inactive” in each case.
`CC(=O)OCCc1ccccc1`: the Potency entry in assay [1], in assay [2], in assay [3], in assay [4], in assay [5] and in assay [6] was “inactive” throughout. For the same compound, the Potency result in assay [11], in assay [7], in assay [8], in assay [9] and in [10] was “inactive” throughout.
For the compound `CCCCCCCCCCCCCCCBr`, the Potency entry in assay [1], in assay [2], in assay [3], in [4], in assay [5] and in assay [6] was “inactive” throughout. In addition, the Potency result in assay [11], in assay [12], in assay [9] and in [10] was “inactive” throughout.
Take `CC(C(=O)O)c1ccc(-c2ccccc2)c(F)c1` (stereo unspecified): the Potency result in [1], in assay [2], in [3], in [4], in [5] and in [11] was “inactive” each time. For the same compound, the Potency entry in [12], in assay [7], in [8] and in [9] was “inactive” throughout.
With `O=C(CCN1CCN2CCCC2C1)N1c2ccccc2Sc2ccc(Cl)cc21` (stereo unspecified), the activity change, negative = cytotoxicity in [1] was -22.2% [at 15.8 µM]; in [2], -0.0558% [at 19 µM]; in [12], -18.2% [at 19 µM]. The values for the activity, negative = inhibition in assay [3] and in [13] were -11.3% [at 19 µM] and -25.1% [at 19 µM], respectively. The Potency result in [4] was “inactive”. In addition, the figures for the viability change, negative = cytotoxic in [5], in [11] and in [9] were -8.93% [at 19 µM], -17% [at 19 µM] and -1.3% [at 19 µM], respectively. For the same compound, the activity change, negative = inhibition in [6] is -1.42% [at 23.6 µM]. Besides, the figures for the activation in assay [14] and in [10] were -6.92% [at 19 µM] and -2.43% [at 19 µM], respectively.
For the compound `CCCCCCCCCCCCC(=O)O`, the Potency is 24.6 µM (active) in assay [1] and 63.5 µM (active) in assay [6]. Besides, the Potency result in assay [2], in [3], in assay [4], in assay [5], in [11] and in assay [7] was “inactive” throughout. Further, the Potency entry in assay [8], in assay [9] and in assay [10] was “inactive” in each case.
